Screen size: about 360,000 compounds; about 2,300 (0.64%) were called active. This is one part of a sample in which actives are shown more often than they occur. Unmarked numbers belong to inactive results. No stated cut-off is given here; in the data, active means inhibition mostly above about 40% (no sharp cut-off); inactive means mostly below about 27%.

Chain of Sentrin-specific protease 8 (Homo sapiens) (Q96LD8 whole entry, looked up): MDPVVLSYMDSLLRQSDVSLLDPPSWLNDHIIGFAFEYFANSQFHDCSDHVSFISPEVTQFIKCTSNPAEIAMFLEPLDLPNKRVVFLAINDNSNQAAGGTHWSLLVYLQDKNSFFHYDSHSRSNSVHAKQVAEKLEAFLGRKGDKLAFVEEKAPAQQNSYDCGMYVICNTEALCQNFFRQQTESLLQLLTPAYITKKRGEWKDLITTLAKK

This assay has as its target Sentrin-specific protease 8 (Homo sapiens) (UniProt Q96LD8). Kind of assay: human SENP8 protease inhibitors, primary screen, biochemical, fluorescence, Nedd8 protein substrate, uHTS (AID 602440). The note with it: recombinant SENP8, Nedd8 substrate fluorescence; at 20 µM; active compounds read high.
Broadly, the inhibition is the drop in the measured response relative to a control, in per cent. On to `COc1cccc(Nc2nnc(SCC(=O)N3CC(=O)Nc4ccccc43)s2)c1`, for which the inhibition was -6.6%. On to `O=C(c1cccc(F)c1)N1CCC(O)(c2cccnc2)CC1`, for which the inhibition is 18.5%. With `CC1=C/C(=N\OS(=O)(=O)c2ccccc2)C=CC1=O`, the inhibition is 52.9% (active). Turning to `O=C(COC(=O)c1ccc(Br)o1)NC12CC3CC(CC(C3)C1)C2`, the inhibition was 10%.

For `COC(=O)[C@]12CCCCC=C1N(Cc1ccc3c(c1)OCO3)C(=O)[C@H](CC(=O)NCc1cccs1)C2`, the inhibition is 19.5%. Turning to `CCCc1nc(SCC(=O)Nc2ccccc2OC)c2c(=O)n(C)c(=O)n(C)c2n1`, the inhibition is 10.5%. Next, `COc1cccc(N2C(=O)CC(N3CCc4ccccc4C3)C2=O)c1` (stereo unspecified): 11.5%; `N#CC1(C#N)C(C(=O)C23CC4CC(CC(C4)C2)C3)C12CCOCC2` (stereo unspecified): 2.5%; `CCOC(=O)c1sc2nc(C)nc(Nc3ccc(OC)c(OC)c3)c2c1C`: -82.2%. As for `CCOC(=O)N1CCC(Nc2c(NCCCN3CCN(c4ccc(OC)cc4)CC3)c(=O)c2=O)CC1`, the inhibition is 63.9% (active). Next, `Cc1nc2nc(SCC(=O)c3ccccc3)[nH]c2cc1Br`: 13.3%; `COc1ccc2[nH]c(=O)c(CN(Cc3cccnc3)S(=O)(=O)c3ccccc3F)cc2c1`: -316%. With `O=C(c1ccc(S(=O)(=O)NCc2ccco2)cc1)N1CCN(c2ccccc2)CC1`, the inhibition was 17.9%. On to `O=C1Nc2c(Br)cc(Br)cc2C1(O)N1CCOCC1` (stereo unspecified), for which the inhibition is 60.2% (active). For the molecule `COc1cc(/C=C/CO)cc(OC)c1O[C@@H]1O[C@H](CO)[C@@H](O)[C@H](O)[C@H]1O`, the inhibition was -20.9%. On to `CN(c1ccc(C(=O)N2CCc3ccccc3C2)cc1)S(C)(=O)=O`, for which the inhibition was 43.9% (active). For the molecule `CCCC1CCC(=NNC(=S)NCCc2ccccc2)CC1` (stereo unspecified), the inhibition was 45.2% (active).

`CN1CCn2cnc(C(=O)NCC(=O)OC(C)(C)C)c2C1=O`: the inhibition was 14.9%. `Cc1nc2ccccc2c(=O)n1-c1ccc(NS(=O)(=O)c2ccc(F)cc2F)cc1`: the inhibition is 5.4%. Turning to `CCc1ccccc1NC(=S)Nc1cc(OC)c(NC(=O)C(C)C)cc1OC`, the inhibition is 22.3%. As to `CC(=O)Nc1ccc(NC(=O)COc2ccc(S(=O)(=O)NC(C)c3ccccc3)cc2)cc1` (stereo unspecified), the inhibition is 8.8%.

`C/C(=N\NC(=O)CCn1nc(C)cc1C)C(C)(C)C`: the inhibition was 13.5%.

Regarding `Cc1ccc(-c2nn(-c3ccccc3)cc2/C=C/C(=O)Nc2cccc(S(N)(=O)=O)c2)cc1`, the inhibition is -81.3%. For `NN=C(NN=Cc1ccccc1)c1ccccc1`, the inhibition is 49.4% (active). Turning to `COc1ccc(C(=O)NC(=S)N2CCCCC2c2cccnc2)cc1OC` (stereo unspecified), the inhibition is 8.4%.

In the case of `COc1ccccc1CNC(=O)COC(=O)c1sc(C)nc1C`, the inhibition was 17.6%.

(Values after PubChem BioAssay AID602440 (Sanford-Burnham Center for Chemical Genomics, 2012).)
